Source: PubChem (National Center for Advancing Translational Sciences (NCATS))
POLI inh – blocks human DNA polymerase iota activity; Q9UNA4; Pol iota fluorescent replication assay, 10 min; Potency, µM (series often up to 115 µM), for inactives: at the top dose activity, negative = inhibition, most hits filed as inhibitors; 390,000 tested, 1% active; AID 588590
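Pol iota at 10 nM preincubated 15 min with compounds at room temperature; reaction started with fluorescent substrate, 50 nM final. Fluorescence read kinetically at 0 and 10 min; buffer-only wells as negative control.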
L3MBTL1 inh – L3MBTL1 (human) inhibition. Q9Y468. AlphaScreen L3MBTL1–H3K9me1 peptide binding. Potency, µM (highest dose often 57.1 µM), for inactives: top-dose activity, negative = inhibition, usual class: inhibitors. 230,000 tested, 0.66% active. AID 485360; note: % is set by controls: 0 for no effect and ±100 for the full control effect; nearly all actives have a fitted effect of over 60% in size
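First, the protein-peptide complex forms for 30 min at room temperature (L3MBTL1 50 nM, biotinylated H3K9me1 peptide 75 nM). Next, compounds are pin-transferred and incubated 30 min. Finally, AlphaScreen beads are added and read after 30 min.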
POLB inh – blocks human DNA polymerase beta activity | P06746 | AID 485314 | Pol beta primer extension/strand displacement, fluorescence kinetic | Potency, µM (series often up to 114 µM), without a hit: at the top dose activity change, negative = inhibition, hits mostly inhibitors | 340,000 tested, 1.3% active; note: % is set by controls: 0 for no effect and ±100 for the full control effect
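Human Pol beta at 10 nM; strand-displacement substrate 50 nM final. Compound exposure 15 min at room temperature before start, reaction 10 min at room temperature.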
Pol kappa inh – DNA polymerase kappa (human) inhibition. purified Pol kappa, fluorescent DNA synthesis assay, 10 min. 400,000 tested, 0.53% active. Potency, µM (highest dose often 107 µM), inactives show top-dose activity, negative = inhibition, actives largely listed as inhibitors. AID 588579; note: % is set by controls: 0 for no effect and ±100 for the full control effect
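Readout: fluorescence, taken kinetically at 0 and 10 min. Conditions: 10 nM Pol kappa, 15 min RT compound preincubation, 50 nM substrate final. Controls: enzyme-free buffer wells.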
POLH inh – inhibitors of human DNA polymerase eta | Potency, µM (top dose mostly 114 µM), for the others: at the highest dose activity change, negative = inhibition, hits mostly inhibitors | Q9Y253 | 390,000 tested, 1.2% active | recombinant Pol eta, fluorescent DNA replication assay; note: % is set by controls: 0 for no effect and ±100 for the full control effect
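Pol eta at 10 nM preincubated with compounds 15 min at room temperature; reaction started with fluorescent substrate (50 nM final) and read kinetically at 0 and 10 min.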
* hit, by the source's call; ? = inconclusive; . = not tested or not shown; ! = not confirmed by another sample; [ ] = dose if it differs, or a comment. Shown are actives, neighbours in structure and some others; about 2.4% of the full set was active somewhere. Calls come from the whole dose curve; as a rule, active = well fitted curve in the direction sought with a large enough effect; inconclusive = small, poorly fitted or top-dose-only effect, or another doubt; inactive = no such curve, though single readings can be large; an effect the other way counts as inactive or inconclusive. Potency is the fitted concentration of half-maximal effect.

SMILES	POLI inh	L3MBTL1 inh	POLB inh	Pol kappa inh	POLH inh
COc1ccc(-c2cc3ccc(O)c(CN4CCC(C)CC4)c3oc2=O)cc1OC	-8.9%	.	-18.7%	-11.0%[60.1 µM]	-4.5%
Cc1cc(C(=O)NNC(=O)c2ccc(C)c([N+](=O)[O-])c2)c(C)o1	3.1%	18.5%	.	6.1%	3.6%
COC(=O)c1c(OC)cc2c(c1C)Oc1c(Cl)c(O)c(Cl)c(C)c1C(=O)O2	.	.	.	-11.2%[60.1 µM]	.
O=C1NC(=S)S/C1=C\c1cc2ccccc2nc1N1CCCCC1	-8.6%	-14.6%	?	-4.2%	39.8µM*
Cc1cc(C)cc(NC(=O)Cn2c(-c3cncs3)nc3ccccc32)c1	89.1µM*	.	?	-13.7%	.
COc1ccccc1CNC(=O)C1CCN(S(=O)(=O)c2ccc3nc4c(c(C(=O)O)c3c2)CCCC4)CC1	79.4µM*	.	-23.8%	-26.3%	?
O=C(Nc1cccc(Br)c1)N1CCC(CN2CCCCC2)CC1	16.0%	.	0.1%	-4.7%	-14.3%
O=C(N/N=C/c1cc(Br)ccc1O)c1ccncc1	1.6%	31.6µM*	31.6%	6.0%	-20.0%
O=C(Nc1cc(C(=O)Nc2ccc(S(=O)(=O)O)cc2S(=O)(=O)O)cc(C(=O)Nc2ccc(S(=O)(=O)O)cc2S(=O)(=O)O)c1)Nc1cc(C(=O)Nc2ccc(S(=O)(=O)O)cc2S(=O)(=O)O)cc(C(=O)Nc2ccc(S(=O)(=O)O)cc2S(=O)(=O)O)c1	1.26µM*	.	0.224µM*	0.178µM*!	0.1µM*
CC(=O)N1CCCc2cc(S(=O)(=O)N3CCC(C(=O)Nc4c(C)cccc4C)CC3)ccc21	-0.4%	.	36.8%	-3.0%[60.1 µM]	-16.7%
CCC(C)n1c(=O)c2sccc2n2c(CCCC(=O)Nc3ccc(F)cc3)nnc12 (configuration not stated)	-7.4%	.	22.0%	-1.8%	?
OCCCc1nc2n(n1)C(c1cccs1)C=C(c1ccc(Br)cc1)N2 (configuration not stated)	.	-1.4%	-27.2%	.	.
O=C(CSc1nccn1-c1ccccc1)Nc1nc2ccccc2s1	-3.3%	.	-1.5%	-2.3%[60.1 µM]	3.5%
CC1(NC(=O)CC[N+](C)(C)CCO)CS(=O)(=O)CC1S(=O)(=O)[O-] (configuration not stated)	.	12.6µM*	2µM*	.	.
CCOC(=O)N1CCN(C(=O)c2ccc3c(c2)NC(=O)/C(=C\c2ccc(OC)c(OC)c2)S3)CC1	17.8µM*	.	-19.3%	25.1µM*	-7.0%
COc1ccc(N2CCN(S(=O)(=O)c3ccc(-c4ccno4)cc3OC)CC2)cc1	2.9%	.	6.5%	-17.0%[60.1 µM]	?
CN(C)c1ccc(/C=C/C(=O)c2cccc(Br)c2)cc1	79.4µM*	75.2%	?	?	-18.5%
Cc1ccc(S(=O)(=O)N(C)C)cc1NC(=O)c1cc(-c2ccco2)nc2ccccc12	20µM*	.	-0.5%	?	?
COc1ccc(S(=O)(=O)NCc2cccs2)cc1	-13.6%	.	25.1µM*	-26.9%	-4.2%
CN(C)c1cccc2c1C(=O)c1ccccc1C2=O	10.7%	25.1µM*	7.8%	-12.2%	-16.9%
O=C(O)Cn1c(CCS(=O)(=O)c2ccc(Br)cc2)nc2ccccc21	74.0%	?	14.1µM*	-36.4%	20µM*
CCCCCCC[n+]1c(/C=C/c2ccc(N(C)C)cc2)sc2ccccc21	79.4µM*	.	.	39.8µM*	.
O=C1C=C(O)c2cccc(O)c2C1=O	?	.	20µM*	?	35.5µM*
CCN(CC)c1nc(C#N)nc(N2CCOCC2)n1	-8.2%	.	.	-9.9%	.
O=C(CSc1nc2sc3c(c2c(=O)n1-c1ccccc1)CCCC3)N/N=C/c1ccccc1C(=O)O	?	.	?	-2.2%	50.1µM*
SMILES	POLI inh	L3MBTL1 inh	POLB inh	Pol kappa inh	POLH inh
COc1ccccc1N1CCN(c2ccc(=O)n(CC(=O)NCc3ccc(F)cc3)n2)CC1	-27.6%	.	1.0%	-27.8%	6.3%
O=C(COC(=O)c1ccc(S(=O)(=O)NCc2ccco2)cc1)NCC1CCCCC1	?	.	35.5µM*	-30.9%	?
Cc1cc(O)c2c(C)c(CC(=O)NCc3ccccc3Cl)c(=O)oc2c1	28.8%	.	-0.8%	1.8%	-15.1%
O=C(C[n+]1cc(Br)cc(Br)c1)c1ccc2ccccc2c1	30.1%	.	.	-22.1%	.
O=C(NNC(=O)c1cc2cc3ccccc3nc2s1)c1ccc(F)cc1	?	33.7%	0.316µM*	-37.2%	?
CC1CN(C(=O)/C=C/c2ccc(SC(F)F)cc2)CC(C)O1 (configuration not stated)	70.6%	.	18.1%	1.2%	-16.5%
Cc1[nH]n(C(N)=S)c(=O)c1C(c1ccccc1)C(C#N)C#N (configuration not stated)	?	32.0%	-2.4%	-7.2%	-16.0%
